A short description of experiment [1]: Cell Viability - BJ (AID 421; calls by dose curve;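 also: potency is read from the fitted curve at half-maximal effect; cells exposed to compound for 40 hours at 37 °C before readout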). The settings on record: BJ fibroblast viability, qHTS. A digest of the protocol: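 Normal human BJ foreskin fibroblasts, 1500/well in complete medium, treated 40 hr at 37 °C. Cellular ATP by CellTiter-Glo luminescence; normalized to DMSO and 100 uM tamoxifen, AC50 from Hill fit.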
For orientation: qHTS replaces the single test concentration by a dilution series.

Experiment [2] is described as follows: Cell Viability - HepG2 (AID 433; calls by dose curve;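 also: potency is read from the fitted curve at half-maximal effect; cells exposed to compound for 40 hours; potency for ATP loss meaning cytotoxicity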). The settings on record: qHTS. The method, boiled down:
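Read-out is luciferase-based quantitation of cellular ATP as a measure of viable HepG2 cells after 40 h treatment at 37 °C. Signal decrease is scaled between DMSO-only and 100 uM tamoxifen controls, with AC50 fitted by the Hill equation.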

The nature of experiment [3]: Cell Viability - Mesenchymal (AID 546).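 Also: cells exposed to compound for 40 hours before reading.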 Also: potency is read from the fitted curve at half-maximal effect. The settings on record: mesenchymal cells viability, qHTS; activity change, negative = cytotoxicity: at 91.7 µM (top of the series). A digest of the protocol:
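Normal human renal glomerulus-derived kidney mesenchymal cells, 1000 per well in complete medium, were treated with compounds for 40 hr at 37 °C. Viability was read as intracellular ATP by CellTiter-Glo luminescence; AC50 values came from Hill-equation fits of qHTS concentration-response data.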

Experiment [4] can be described thus: Cellular Toxicity (caspase-3) Jurkat (AID 655).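 Also: cells exposed to compound for 16 h at 37 °C before reading.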 As to conditions: Jurkat caspase-3 activation, luminescence; caspase-3 activation: at 92.2 µM (top of the series), DMSO = 0%, tamoxifen = 100%. The method, boiled down: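 5000 Jurkat cells/well; compound 16 hr, 37 °C; Caspase-Glo 3/7 added, 20 min RT; luminescence read. Norm: DMSO = 0%, tamoxifen 100 uM = 100%. AC50, Hill model.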

Experiment [5] is described as follows: Cell Viability - LYMP2-003 (AID 965).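 Also: cells exposed to compounds for 24 h before reading; nearly all actives have a fitted effect of over 50% in size.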 Also: potency is read from the fitted curve at half-maximal effect.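 As to activity change, negative = cytotoxicity: 0% = DMSO only and full effect = 92 µM tetraoctylammonium bromide.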 As to conditions: LYMP2-003 lymphoblastoid cell viability; series mostly up to 92.2 µM. A digest of the protocol:
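Seed 2500 lymphoblastoid cells/well; incubate 5 hr, 37 C; add compounds; incubate 24 hr, 37 C; add CellTiter-Glo, 30 min RT; read luminescence. AC50 from Hill fit.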

Experiment [6] in a line: Cell Viability - LYMP2-011 (AID 969).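 Also: cells exposed to compound for 24 hours; nearly all actives have a fitted effect of over 60% in size.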 Also: potency is read from the fitted curve at half-maximal effect. The settings on record: LYMP2-011 lymphoblastoid cells viability; series mostly up to 92.2 µM. A digest of the protocol:
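Acute toxicity is scored as a concentration-dependent drop in intracellular ATP of a human lymphoblastoid line after 24 hr treatment. Values are AC50s modeled with the Hill equation.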

The nature of experiment [7]: Cell Viability - LYMP2-021 (AID 974).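 Also: compound exposure lasts 24 hours at 37 °C; nearly all actives have a fitted effect of over 55% in size.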 Also: potency is read from the fitted curve at half-maximal effect. As to activity change, negative = cytotoxicity: % is scaled to controls: 0 for no effect and ±100 for the full control effect. As to conditions: LYMP2-021 lymphoblastoid cells viability; series mostly up to 92.2 µM. The method, boiled down: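 Concentration-response cytotoxicity in a human lymphoblastoid line: 24 hr treatment at 37 C in complete culture medium, tetraoctylammonium bromide as positive control, luminescent ATP quantitation as viability measure.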

A short description of experiment [8]: Cell Viability - LYMP2-023 (AID 975).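 Also: cells exposed to compound for 24 hours at 37 °C; nearly all actives have a fitted effect of over 55% in size.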 Also: potency is read from the fitted curve at half-maximal effect.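 As to activity change, negative = cytotoxicity: cellular ATP measured by luciferase luminescence as viability proxy; plate controls were DMSO only for no effect and 92 µM tetraoctylammonium bromide control for full effect.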 As to conditions: LYMP2-023 lymphoblastoid cell viability; series mostly up to 92.2 µM. The method, boiled down: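 Concentration-dependent drop in intracellular ATP measures acute cytotoxicity in a human lymphoblastoid line treated for 24 hours in complete culture medium. AC50 values are taken from Hill-equation fits of qHTS data.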

Experiment [9] in a line: Cell Viability - LYMP2-025 (AID 976).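 Also: plate controls were DMSO only for no effect and tetraoctylammonium bromide control for full effect.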 As to conditions: LYMP2-025 lymphoblastoid cell viability; series mostly up to 92.2 µM. The method, boiled down: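 In qHTS format, LYMP2-025 lymphoblastoid cells in complete culture medium received compound for 24 hr; ATP-based CellTiter-Glo signal gave viability, with AC50 derived by Hill equation.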
A short description of experiment [10]: Cell Viability - LYMP2-002 (AID 977).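 Also: plate controls were DMSO only for no effect and 92 µM tetraoctylammonium bromide for full effect.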 As to conditions: LYMP2-002 lymphoblastoid cell viability, qHTS; series mostly up to 92.2 µM. The method, boiled down: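 Luminescent ATP readout (CellTiter-Glo, 30 min room temperature) after 24 h compound exposure at 37 C of a human lymphoblastoid line, 2500 cells/well. AC50 values derived by standard Hill fitting of qHTS concentration-response data.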

A short description of experiment [11]: Cell Viability - LYMP2-008 (AID 980). Also: nearly all actives have a fitted effect of over 60% in size. Also: potency is read from the fitted curve at half-maximal effect. As to activity change, negative = cytotoxicity: % is scaled to controls: 0 for no effect and ±100 for the full control effect. The settings on record: LYMP2-008 lymphoblastoid cell viability, qHTS; series mostly up to 92.2 µM. The method, boiled down:
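Acute cytotoxicity is scored as concentration-dependent loss of cellular ATP in a human lymphoblastoid line after 24 hr treatment at 37 C. ATP is quantified by luciferase luminescence.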

The nature of experiment [12]: Cell Viability - LYMP2-014 (AID 983). Also: nearly all actives have a fitted effect of over 50% in size. Also: potency is read from the fitted curve at half-maximal effect.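 As to activity change, negative = cytotoxicity: plate controls were DMSO only for no effect and 92 µM tetraoctylammonium bromide for full effect.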 The settings on record: LYMP2-014 lymphoblastoid cells, viability qHTS; series mostly up to 92.2 µM. A digest of the protocol: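 Decrease in intracellular ATP after 24 hr treatment at 37 C, measured by luciferase luminescence, indicated cytotoxicity. Concentration-response data were fitted with the standard Hill equation to give AC50.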

The nature of experiment [13]: Cell Viability - LYMP2-016 (AID 984).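 Also: cells exposed to compound for 24 hours at 37 °C; nearly all actives have a fitted effect of over 55% in size.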 Also: potency is read from the fitted curve at half-maximal effect. As to activity change, negative = cytotoxicity: % is scaled to controls: 0 for no effect and ±100 for the full control effect. The settings on record: LYMP2-016 lymphoblastoid cell viability, qHTS; series mostly up to 92.2 µM. The method, boiled down:
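Cells were seeded at 2500 per well and rested 5 hr before a 24 hr compound exposure at 37 C. Viability was then gauged as cellular ATP by luciferase luminescence, with AC50 values fitted to the Hill equation.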

The nature of experiment [14]: Cell Viability - LYMP2-018 (AID 985). Also: nearly all actives have a fitted effect of over 50% in size. Also: potency is read from the fitted curve at half-maximal effect.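 As to activity change, negative = cytotoxicity: plate controls were DMSO only for no effect and tetraoctylammonium bromide at 92 µM for full effect.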 As to conditions: LYMP2-018 lymphoblastoid cells, viability (qHTS); series mostly up to 92.2 µM. The method, boiled down: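 Acute cytotoxicity is scored as a concentration-dependent drop in intracellular ATP after 24 hr exposure of the lymphoblastoid line in complete culture medium, measured by luciferase luminescence. Potency is expressed as AC50 from Hill modelling.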

Experiment [15] in a line: Cell Viability - LYMP2-022 (AID 987). Also: nearly all actives have a fitted effect of over 55% in size. Also: potency is read from the fitted curve at half-maximal effect. As to conditions: LYMP2-022 lymphoblastoid cell viability; series mostly up to 92.2 µM. The method, boiled down: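 Acute toxicity in a human lymphoblastoid line is scored as decreased intracellular ATP after 24 hr compound treatment at 37 C. ATP is measured by CellTiter-Glo luminescence; curves are fitted with the Hill equation to give AC50.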

A short description of experiment [16]: Cell Viability - LYMP2-024 (AID 988). Also: nearly all actives have a fitted effect of over 60% in size. Also: potency is read from the fitted curve at half-maximal effect.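 As to activity change, negative = cytotoxicity: plate controls were DMSO only for no effect and 92 µM tetraoctylammonium bromide for full effect.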 As to conditions: LYMP2-024 lymphoblastoid cell viability; series mostly up to 92.2 µM. A digest of the protocol:
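Acute toxicity is measured as concentration-dependent loss of intracellular ATP in a human lymphoblastoid line treated 24 hours at 37 C. Luciferase luminescence quantifies ATP; AC50 values come from standard Hill-equation modelling.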

Experiment [17] is described as follows: Cell Viability - LYMP2-026 (AID 989). Also: nearly all actives have a fitted effect of over 50% in size. Also: potency is read from the fitted curve at half-maximal effect. The settings on record: LYMP2-026 lymphoblastoid cell viability, qHTS; series mostly up to 92.2 µM. A digest of the protocol: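 Concentration-dependent loss of intracellular ATP in human lymphoblastoid cells after 24 hr at 37 C, quantified by luciferase luminescence. AC50 derived from standard Hill equation.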
Experiment [18] in a line: qHTS assay for small molecule antagonists of retinoid X receptor alpha signaling (AID 588546; active = well fitted inhibition curve with a large enough effect in the signal ratio, with a control signal flat, not every such curve was filed as active; the % refers to the signal ratio;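 also: cells stimulated with 9-cis-retinoic acid as agonist; % is scaled to controls: 0 for no effect and ±100 for the full control effect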). The settings on record: HEK293T RXRa-UAS-bla, beta-lactamase ratio, antagonist mode; measured here: W530 green channel, cytotoxicity proxy. The method, boiled down: (§1)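 Beta-lactamase reporter inhibition, read as CCF4 fluorescence ratio (ex 405, em 460/530 nm) after 2 h at RT. HEK293T UAS-bla cells, 2500/well, were stimulated with 9-cis-RA at 500 or 100 nM final alongside test compound for 18 h at 37 C.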

In experiment [19] the target is Retinoic acid receptor RXR-alpha (Homo sapiens) (UniProt P19793). The description is as above. The settings on record: HEK293T RXRa-UAS-bla, beta-lactamase ratio, antagonist mode. A digest of the protocol: as §1
Experiment [20] in a line: qHTS assay for environmental chemicals that activate the Aryl hydrocarbon Receptor (AhR) signaling pathway (AID 651777). Also: % of control where 0% means no effect; nearly all actives have a fitted effect of over 15% in size. The settings on record: 1A2-DRE human hepatoma cells, luciferase, 24 h; activation: stronger effect = higher value. The method, boiled down:
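Stable CYP1A2 promoter/DRE-luciferase human hepatoma line treated 24 hr; One-Glo luminescence, 30 min RT.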

Records with an inconclusive call do not appear. Active and inactive are the calls of the source. Unless noted, calls follow the shape of the dose curve; as a rule, active = well fitted curve in the direction sought with a large enough effect; inconclusive = small, poorly fitted or top-dose-only effect, or another doubt; inactive = no such curve, though single readings can be large; an effect the other way counts as inactive or inconclusive.

Sequence of Retinoic acid receptor RXR-alpha (Homo sapiens) (P19793 whole entry, looked up): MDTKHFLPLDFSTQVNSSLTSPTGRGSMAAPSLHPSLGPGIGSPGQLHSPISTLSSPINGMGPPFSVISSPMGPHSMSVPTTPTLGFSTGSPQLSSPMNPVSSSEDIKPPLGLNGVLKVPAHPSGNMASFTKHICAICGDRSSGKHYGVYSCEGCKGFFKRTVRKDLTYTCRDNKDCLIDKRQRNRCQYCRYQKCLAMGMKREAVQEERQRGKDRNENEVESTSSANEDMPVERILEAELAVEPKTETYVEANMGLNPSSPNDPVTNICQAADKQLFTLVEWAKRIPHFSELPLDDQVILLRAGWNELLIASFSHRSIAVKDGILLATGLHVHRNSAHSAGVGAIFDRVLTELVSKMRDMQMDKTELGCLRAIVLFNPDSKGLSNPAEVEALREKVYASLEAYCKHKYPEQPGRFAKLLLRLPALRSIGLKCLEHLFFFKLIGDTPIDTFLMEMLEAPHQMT

For `Cc1ccccc1OCC1CO1` (centres undefined), the Potency in experiment [1] and in experiment [2] was > 92 µM (inactive) in each case. For the same compound, the Potency entry in [3], in experiment [4], in experiment [5], in experiment [6], in experiment [7] and in experiment [8] was “inactive” each time. The Potency result in experiment [9], in experiment [10], in experiment [11], in [12], in experiment [13] and in [14] was “inactive” each time. Moreover, the Potency result in experiment [15], in experiment [16] and in experiment [17] was “inactive” throughout. The max response is -1.65% in [18] and 0.471% (inactive) in experiment [19]. Besides, the activation in experiment [20] is -0.0777% (inactive).

As for `CCCCCCCCOc1ccc(C(=O)O)cc1`, the Potency in experiment [1] and in [2] was > 92 µM (inactive) in each case. Further, the Potency result in experiment [3], in experiment [4], in experiment [5], in experiment [6], in experiment [7] and in [8] was “inactive” in each case. Besides, the Potency entry in [9], in experiment [10], in [11], in experiment [12], in [13] and in experiment [14] was “inactive” throughout. In addition, the Potency result in experiment [15], in [16] and in experiment [17] was “inactive” in each case. Moreover, the max response in experiment [18] is -3.84%; in [19], -6.4% (inactive). Moreover, the activation in experiment [20] is 8.38% (inactive).

As for `CC(=O)OC(C(=O)c1ccccc1)c1ccccc1` (centres undefined), the Potency in experiment [1] and in experiment [2] was > 92 µM (inactive) throughout. The Potency entry in experiment [3], in experiment [4], in experiment [5], in experiment [6], in [7] and in experiment [8] was “inactive” each time. Also, the Potency entry in experiment [9], in [10], in experiment [11], in [12], in experiment [13] and in [14] was “inactive” each time. Besides, the Potency entry in experiment [15], in experiment [16] and in experiment [17] was “inactive” throughout. For the same compound, the max response is -6.89% in experiment [18] and 22.3% (inactive) in experiment [19]. In experiment [20], the activation is -0.426% (inactive).

As to `C[C@@H]1CC2(OC(O)[C@]3(C)O[C@H]23)O[C@H]2C[C@@]3(C)[C@@H]4CC[C@H]5C(C)(C)C(O[C@@H]6OC[C@@H](O)[C@H](O)[C@H]6O)CC[C@@]56C[C@@]46CC[C@]3(C)[C@@H]12` (some centres undefined), the Potency was > 92 µM (inactive) in experiment [1] and 39.8 µM (active) in experiment [16]. For the same compound, the Potency entry in experiment [5], in [6], in experiment [7], in experiment [8], in [9] and in [10] was “inactive” each time. Further, in [20], the activation is 0.629% (inactive).

As to `CC1=C(/C=C/C(C)=C/C=C/C(C)=C/C=O)C(C)(C)CCC1`, the Potency was 35.2 µM (active) in experiment [1]; 31.6 µM (active) in experiment [3]; 50.1 µM (active) in experiment [5]; 63.1 µM (active) in experiment [6]; 50.1 µM (active) in [7]; 50.1 µM (active) in experiment [8]. The Potency in experiment [11] was 39.8 µM (active); in experiment [12], 50.1 µM (active); in [13], 50.1 µM (active); in experiment [14], 39.8 µM (active); in [15], 39.8 µM (active); in [16], 39.8 µM (active). In addition, the Potency in experiment [17] is 50.1 µM (active). The max response in [18] was -0.803%; in [19], -29.6% (inactive). In addition, the activation in experiment [20] was 4.9% (inactive).

With `C/C=C1/C(=O)C[C@H]2[C@@H]3CCC4=CC(=O)CC[C@]4(C)[C@H]3CC[C@]12C`, the Potency is > 92 µM (inactive) in experiment [1]; > 92 µM (inactive) in experiment [2]; 50.1 µM (active) in experiment [6]; 50.1 µM (active) in [11]; 50.1 µM (active) in experiment [14]; 39.8 µM (active) in experiment [15]. Besides, the Potency in [16] is 39.8 µM (active). The Potency result in experiment [5] is “inactive”. Besides, the activation in experiment [20] is 1.95% (inactive).

(Values after PubChem BioAssay (NCATS).)
